About 83,000 compounds went through this panel and 20% of them were active in at least one assay; those are over-represented in the sample as a whole.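 Percent growth is the endpoint: 0 to 100 indicates growth inhibition (40 means 60% inhibition), 0 means no net growth, and negative values indicate cell death.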 Unmarked numbers belong to inactive results. The source made the active and inactive calls. The calls were made as follows: active = growth percent below 10; inactive = the rest.

The subject of the assay is MDA-MB-468 breast. Put plainly: NCI-60 one-dose screen, 48 h (100 = growth as untreated, 0 = no growth, -100 = all killed). The note with it: 10 µM unless noted.
Take `Nc1nc2c(c3ncccc13)C(c1cccc(Br)c1)Cc1ncccc1-2` (stereo not given): the growth was 13.7%.
On to `C#Cc1cccc(NC(=O)c2ccc(NC(=O)CCl)cc2)c1`, for which the growth was -34.6% [8.25 µM] (active).
In the case of `CCCCCCCC(C)NCCO` (stereo not given), the growth is 104%.
For the compound `Cc1cc(C)n(-c2nnc3n2N=C(c2ccc(-c4ccccc4)cc2)CS3)n1`, the growth is -5.89% (active).
As to `CCCCOC(=O)c1ccccc1O`, the growth is 95.7%.
`CCN1/C(=C\c2cc[n+](CC)c3ccccc23)C=Cc2ccccc21`: the growth is -9.93% (active).
Then `C=C(C)[C@@H]1C[C@H](O)Cc2cc(F)ccc2N1`, with 89.3%; and `N#Cc1cnc2ccc(-c3cnc4[nH]ncc4c3)cc2c1N1CCc2cc(F)c(Cl)cc21`, with -19.8% (active).
Then `COc1cc(C(=O)N/N=C/c2cccc([N+](=O)[O-])c2)cc(OC)c1OC`, with 6.95% (active); and `COc1cc(C2CC(c3ccc(Nc4ccnc5cc(Cl)ccc45)cc3)=NN2C=O)cc(OC)c1OC` (stereo not given), with -7.9% (active).
For the compound `COC(=O)[C@@H](Cc1c[nH]c2ccccc12)NC[C@@H](O)CN1C(=O)/C(=C\c2cc(OC)c(OC)c(OC)c2)c2ccccc21`, the growth is 37.9%.
Regarding `COc1ccc(C2CC(c3cnccn3)=NN2)cc1OC` (stereo not given), the growth is 105%.
In the case of `Cc1cc2nc3c4cc(C=O)ccc4n(CCN(C)C)c3nc2cc1C`, the growth was -5.88% (active).
As to `COc1ccc(Cl)c([N+](=O)[O-])c1`, the growth is 99.9%.
For the compound `CN1C2CCC1CN(c1cnc(C(=O)Nc3cc(F)cc4cccnc34)cn1)C2`, the growth was 13.1%.
As to `CCOc1ccc(Br)cc1/C=N\N=C\c1cc(Br)ccc1OCC`, the growth is 128%.
The result for `COc1ccc(Cn2c(Br)c3c(c2-c2cc(OC)c(OC)c(OC)c2)CCc2sc(N)nc2-3)cc1` reads 16.3%; that for `NS(=O)(=O)c1nnc(/N=C/c2c(O)[nH]c3ccccc23)s1`, 109%; that for `Oc1ccc(CSc2nnc(-c3cnccn3)n2-c2ccccc2)c2cccnc12`, 5.53% (active).
The result for `COc1cccc(-c2nn(-c3ccccc3)cc2-c2ccnc(NCCCNC(=O)c3cccc(C(F)(F)F)c3)c2)c1` reads 17.3%.
The result for `C#CC[C@@H]1C[C@]2(C)[C@H]3CC=C4[C@H]5CC(C)(C)CC[C@]5(C(=O)NCCCCN)CC[C@@]4(C)[C@]3(C)CC[C@H]2C(C)(C)[C@H]1OC(C)=O` reads -39.7% (active).
For the compound `c1ccc(-c2nc([P+](c3ccccc3)(c3ccccc3)c3ccccc3)c(N3CCOCC3)o2)cc1`, the growth is -22.5% (active).
Then `O=C(Nc1cccc(Cl)c1)Nc1nc2ccc(-c3cccc4ccccc34)cc2s1`, with 37.6%.
In the case of `CCOc1ccc(Br)cc1/C=C(\C#N)c1ccc([N+](=O)[O-])cc1`, the growth is 51.7%.
Regarding `CCN(CC)CCNc1nc2ccccc2c2c(=O)c3cc(Cl)ccc3sc12`, the growth is 56.2%.
`Cc1c(Cl)cccc1NCN1C(=O)c2ccccc2C1=O`: the growth is 98.4%.
Turning to `CC1(C)C2CC=C(/C=N/NC(=O)C3CCC(=O)N3)C1C2` (stereo not given), the growth is 114%.
`CCCNc1nc2ccccc2c2c1S(=O)(=O)c1ccc(Cl)cc1C2=O`: the growth is 3.32% (active).
`CN1C(=O)C(C(=O)/C=C/c2ccccc2C(=O)O)C(=O)N(C)C1=O`: the growth was 102%.
For `COC(=O)CC1=C(C)/C(=C/c2[nH]c(-c3ccc[nH]3)cc2OC)N=C1C`, the growth was 19%.
Regarding `CSCCC(NC(=O)C(Cl)Cl)C(=O)O` (stereo not given), the growth is 94.6%.
Then `N#CCCN1C/C(=C/c2ccc(Cl)cc2)C(=O)/C(=C/c2ccc(Cl)cc2)C1`, with -66.5% (active).
Consider `Fc1ccc(-c2cc3nc(C(Cl)Cl)nc(-c4cccs4)n3n2)cc1`, for which the growth was -46.8% (active).
Take `Cn1cc(-c2nnc(-c3ccccc3)s2)c2cc(Br)cnc21`: the growth is 59.4%.
In the case of `COc1ccc(C(=O)c2nc3ccccc3n2CC(=O)c2ccc(Cl)cc2)cc1`, the growth is 33.8%.
For `Cc1nn(-c2ccccc2)c2ncc3c(c12)C(=O)N(Cc1ccccc1)C3=O`, the growth was 77.8%.
As for `CC(c1ccccc1)N(C)C` (stereo not given), the growth was 86%.
Then `CN1CCN(c2ccc(Nc3nc(NCCCNS(=O)(=O)c4cccc(F)c4)c4sccc4n3)cc2)CC1`, with -5.96% (active); and `CCC#CC[C@H](O)C/C=C1/C(=O)C=C[C@@H]1C/C=C\CCCC(=O)OC`, with 12.4%; and `COc1ccc(Nc2ncccc2C(=O)NCc2cn(Cc3cccc(Oc4ccccc4)c3)nn2)cc1`, with 4.17% (active).

These data come from PubChem BioAssay (NCI).
